From PubChem BioAssay (NCI)
About 83,000 compounds went through this panel and 20% of them were active in at least one assay; those are over-represented in the sample as a whole.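 A percent growth of 40 corresponds to 60% growth inhibition; 0 means no net growth; -100 means all cells died. Active threshold: below 10.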 A number with no mark means an inactive call. Active and inactive are the calls of the source.

How the values were obtained:
Assay in all cases: NCI-60 one-dose screen, 48 h (100 = growth as untreated, 0 = no growth, -100 = all killed)
Details in all cases: 10 µM unless noted
NCI-H23 lung = system: NCI-H23 lung
NCI-H226 lung = system: NCI-H226 lung
NCI-H322M lung = system: NCI-H322M lung
HOP-62 NSCLC = system: HOP-62 NSCLC
NCI-H460 lung = system: NCI-H460 lung
HOP-92 NSCLC = system: HOP-92 NSCLC
NCI-H522 lung = system: NCI-H522 lung
A549/ATCC NSCLC = system: A549/ATCC NSCLC
786-0 renal = system: 786-0 renal
COLO 205 colon = system: COLO 205 colon

SMILES | growth (NCI-H23 lung) | growth (NCI-H226 lung) | growth (NCI-H322M lung) | growth (HOP-62 NSCLC) | growth (NCI-H460 lung) | growth (HOP-92 NSCLC) | growth (NCI-H522 lung) | growth (A549/ATCC NSCLC) | growth (786-0 renal) | growth (COLO 205 colon)
O=[N+]([O-])c1cccc(/C=C/c2ccc3ccccc3n2)c1 | 85.8% | 82.9% | 74.3% | 55.5% | 77.1% | 66.6% | 47.5% | 79.5% | 70.4% | 91.7%
Cc1cccc(C[C@H](NC(=O)Nc2ccc(Cl)cc2F)C(=O)N[C@@H]2C(=O)N3C[C@H](O)C[C@H]3C(=O)N3CCCC[C@H]3C(=O)N[C@@H](C)C(=O)N3C[C@H](C)C[C@H]3C(=O)O[C@H]2C)c1 | 25.7% | 20.9% | 34% | 24% | 2.42% (active) | -7.02% (active) | 14.7% | 17.9% | 11% | -30.9% (active)
CCCCC(CCCCCC(CCCC)C1NC(C)Cc2cc(OC)c(OC)cc21)C1NC(C)Cc2cc(OC)c(OC)cc21 (stereo not given) | -81.4% (active) | -77.8% (active) | -39.4% (active) | -97.2% (active) | -73.8% (active) | -57.8% (active) | -87.7% (active) | -80.9% (active) | -98.4% (active) | -96.9% (active)
C=C(C)[C@@H]1CC[C@]2(C(=O)NCCNCCNCCN)CC[C@]3(C)[C@H](CC[C@@H]4[C@@]5(C)CC[C@H](O)C(C)(C)[C@@H]5CC[C@]43C)[C@@H]12 | -51.7% [100 µM] (active) | -23.6% [100 µM] (active) | -83.8% [100 µM] (active) | -69.1% [100 µM] (active) | -100% [100 µM] (active) | -65.4% [100 µM] (active) | -57.8% [100 µM] (active) | -64.6% [100 µM] (active) | -83.5% [100 µM] (active) | -19.5% [100 µM] (active)
C#CCOc1ccc(C2=NN(CC3CC3)C3N=C(Cl)c4ncn(CC5CC5)c4N23)cc1OCC#C (stereo not given) | 85.7% | 76.4% | 76.1% | 83.8% | 69.6% | 61.7% | 60.6% | 71.4% | 93.6% | 78.9%
c1ccc(-c2n[nH]c(-c3ccccn3)n2)nc1 | 102% | 118% | 121% | 104% | 106% | 94% | 96.8% | 105% | 97% | 143%
CCN(CC)CCSC(=O)C(O)(c1ccccc1)C1CCCC1 (stereo not given) | 99.4% | 93.1% | 118% | 111% | 115% | 77% | 86.7% | 85.2% | 169% | 144%
c1cc2ccc1CNCCN1CCNCc3ccc(cc3)Oc3ccc(cc3)CNCCN(CCNCc3ccc(cc3)O2)CCNCc2ccc(cc2)Oc2ccc(cc2)CNCC1 | -79.3% (active) | -56.6% (active) | -28.5% (active) | -78.2% (active) | -66.3% (active) | -92.2% (active) | -84.3% (active) | -79.1% (active) | 66.2% | -86.8% (active)
CCOC(CNC(=O)c1cccc([N+](=O)[O-])c1)OCC | 85.7% | 89.8% | 109% | 108% | 101% | 96.7% | 64.2% | 83.7% | 101% | 108%
CCOC(=O)c1nn(C2CCCCO2)c2ccc(NC(=O)CSc3nc4ccccc4c(=O)[nH]3)cc12 (stereo not given) | 102% | 97.6% | 92.5% | 88.2% | 98.9% | 92.5% | 100% | 99.4% | 91% | 126%
CC1(C)CC[C@]2(C(=O)O)CC[C@]3(C)[C@H](CC[C@@H]4[C@@]5(C)CCC(=O)C(C)(C)[C@@H]5CC[C@]43C)[C@H]2[C@H]1OC(=O)C(F)(F)F | -62.4% [100 µM] (active) | -51.2% [100 µM] (active) | -65.6% [100 µM] (active) | -79.6% [100 µM] (active) | -66.1% [100 µM] (active) | -79.6% [100 µM] (active) | -71.2% [100 µM] (active) | -52.7% [100 µM] (active) | -72.7% [100 µM] (active) | -72% [100 µM] (active)
O=C(OCc1ccc2c(Cl)cc(Cl)c(O)c2n1)N1CCN(C(=O)c2cc3cc(F)ccc3[nH]2)CC1 | 26.3% | 2.12% (active) | 33.5% | 6.32% (active) | 1.07% (active) | 39.2% | -19.1% (active) | 13.6% | 79.2% | 85.7%
COc1ccc2nc3c(cc2c1)C(=O)CC(C(F)(F)F)C3 (stereo not given) | 50.5% | 39.8% | 37.4% | 47.7% | 10.5% | 66.2% | 31.1% | 39.3% | 53.7% | 9.86% (active)
O=C(COc1cccc(/C=C2\Oc3ccccc3C2=O)c1)c1ccc([N+](=O)[O-])cc1 | 79.9% | 85.8% | 115% | 103% | 95.7% | 78.1% | 57% | 90% | 102% | 107%
CCCCN(CC)CC(CC)Nc1cc(OC)cc2cccnc12 (stereo not given) | 113% | 107% | 110% | 110% | 110% | 89.4% | 118% | 96.3% | 107% | 119%
COc1ncc(-c2ccc3nc(N)n(-c4ccccc4C(F)(F)F)c(=O)c3c2)cc1S(=O)(=O)Nc1ccc(F)cc1F | 30.6% | 88.9% | -11.6% (active) | 82.4% | 28.1% | 25.3% | 46.8% | 29% | 33.7% | -66.2% (active)
CCNc1cc2c(cc1Br)-c1ccccc1C2=O | 86% | 92.3% | 87.9% | 92.3% | 96.8% | 84.9% | 93.6% | 96.3% | 109% | 111%
CCOC(=O)C(=Cc1ccccc1[N+](=O)[O-])C(=O)OCC | 14.4% | 42.3% | 89.2% | 27.3% | 49.5% | 9.84% (active) | -1.64% (active) | 53.6% | 28.2% | -42.2% (active)
COc1ccc(NCc2cn(-c3ccc(C(=O)O)cc3)nc2-c2ccc(C(=O)O)cc2)cc1C(F)(F)F | 99.8% | 98.5% | 89.1% | 96.6% | 100% | 66.6% | 97.8% | 99.8% | 90.4% | 111%
CCOc1cc(/C=N\NC(=O)N/N=C/c2ccc(O)c(OCC)c2)ccc1O | 33% | 55.5% | 50.7% | 38.9% | 11.8% | 80.7% | -18.6% (active) | 59.4% | 28.6% | 42.7%
CN(C)CCOc1ccc(/C(=C(/CCCl)c2ccccc2)c2ccccc2)cc1 | 28.5% | 59.1% | 37.1% | -18.8% (active) | -73.3% (active) | -4.94% (active) | 10.8% | 26.4% | -28.5% (active) | -93.6% (active)
CCC(Br)(CC)C(=O)c1ccc(OCC(=O)O)c(Cl)c1Cl | 103% | 87.4% | 112% | 119% | 96% | 102% | 82.1% | 91.5% | 117% | 108%
CNc1cc(C(=O)O)nc(NC)n1 | 100% | 98.8% | 95.7% | 103% | 99.2% | 87.1% | 97.1% | 101% | 105% | 105%
O=C(N=c1n(-c2ccccc2)nc2n1CCN2C1=NCCN1C(=O)c1ccc(Cl)cc1)c1ccc(Cl)cc1 | 75.9% | 93.2% | 86.9% | 93.5% | 60.6% | 120% | 64.2% | 65.4% | 83.1% | 75.1%
COC(=O)[C@]12CCC(C)(C)C[C@H]1C1=CC[C@@H]3[C@@]4(C)C/C(=C/c5cccnc5)C(=O)C(C)(C)[C@@H]4CC[C@@]3(C)[C@]1(C)CC2 | -40.6% [100 µM] (active) | -51.7% [100 µM] (active) | -13.4% [100 µM] (active) | -19.3% [100 µM] (active) | -39.3% [100 µM] (active) | -61.5% [100 µM] (active) | -72.9% [100 µM] (active) | 0.0781% [100 µM] (active) | -29.1% [100 µM] (active) | -46.2% [100 µM] (active)
